High-throughput results deposited in PubChem by SRMLSC.
Most compounds without a hit are left out; they make up all but 6.5% or so of the library.
Autofluor 339 = intrinsic fluorescence of library compounds, ex339/em460 – biochemical, MLSMR library, data from DPM-DC assay, artefact control, profiling panel | compound autofluorescence, ex339/em460 nm, NADH buffer; hits give high values; 1 = no-compound wells, NADH background | fluorescence fold increase at 10 µM | 65,000 tested, 5.5% active | AID 709;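 active = at 10 µM, mean starting fluorescence two-fold or more over control wells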;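 also: signal is the first read of a kinetic run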
PMK inhibit = S. pneumoniae PMK inhibition | 65,000 tested, 0.49% active | purified PMK, PK/LDH-coupled NADH absorbance 340 nm | inhibition, % at 10 µM;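 active = top-ranked compounds by inhibition in the single 10 µM screen, taking a fixed number of the strongest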
Spn DPM-DC inh = inhibitors of Streptococcus pneumoniae diphosphomevalonate decarboxylase. purified DPM-DC, PK/LDH coupled NADH fluorescence. calls only at 10 µM. 65,000 tested, 0.49% active. AID 556;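 active = the 320 compounds with the highest percent inhibition in the single-dose primary screen, excluding strongly autofluorescent ones, cut at about 32% in these data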;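 also: kinetic rate of NADH fluorescence loss reporting ADP formed by the decarboxylase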
NADH enzymes = inhibition of NAD/NADH coupling enzymes, library profiling | coupled PK/LDH NADH assays, four targets | IC50, µM (highest dose often 10 µM) | 65,000 tested, 0.02% active | AID 774;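 active = single-dose screening hits from any of four coupled enzyme assays that gave an IC50 when retested across doses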;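 also: the DPM-DC format reads NADH fluorescence rather than 340 nm absorbance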
MK inhibit = S. pneumoniae mevalonate kinase inhibition | purified MK, PK/LDH-coupled NADH absorbance 340 nm | 65,000 tested, 0.48% active | AID 555 | inhibition, % at 10 µM;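 active = ranked among the strongest by inhibition in the single 10 µM screen, a fixed top-ranked set picked for dose follow-up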
Abs 340nm = compounds absorbing at 340 nm | compound absorbance at 340 nm, fold over control | fold change at 10 µM | 65,000 tested, under 10 active;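 active = at 10 µM dose, initial 340 nm absorbance at least 2 fold that of control wells; inactive = change under 2 fold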;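 also: initial absorbance extrapolated from kinetic A340 decline of NADH oxidation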
Of the large screens only hits and unclear results are named; the others gave an inactive call.

CSc1cccc(NC(=O)c2ccco2)c1	none
Cc1c(Cc2ccccc2)c(=O)oc2cc(OCc3nn[nH]n3)ccc12	Autofluor 339 3.8 (not shown: Spn DPM-DC inh)
CCOC(=O)N1CCC(n2c(SCC(=O)Nc3nccs3)nc3ccsc3c2=O)CC1	none
CCNC(=O)CN(Cc1ccccc1)S(=O)(=O)c1ccccc1	none
Cc1cc(C)c2oc(-c3ccc(Cl)c(NC(=O)c4ccc(C#N)cc4F)c3)nc2c1	Autofluor 339 3.97 (not shown: Spn DPM-DC inh)
COc1ccc(N=c2oc3cc(O)ccc3cc2C(=O)NCC2CCCO2)cc1 (stereo not given)	Autofluor 339 2.9
O=C(Nc1ccc(-c2nnc(-c3ccccc3)o2)cc1)C(F)(F)F	none
CCCn1cnc2c(cnn2-c2ccc(F)cc2)c1=O	PMK inhibit 27.0
CC(=O)Oc1cc2oc(=O)cc(C)c2cc1OC(C)=O	Autofluor 339 2.2 (not shown: Spn DPM-DC inh)
COc1ccc(CCNC(=O)CCSc2nc(-c3ccco3)cc(C(F)(F)F)n2)cc1OC	none
Nc1ccc2[nH]ncc2c1	Autofluor 339 2.29 (not shown: Spn DPM-DC inh)
COc1ccc(-n2nc3cc(C)c(NC(=O)CC(C)C)cc3n2)cc1	Autofluor 339 2.1 (not shown: Spn DPM-DC inh)
Cn1c(=O)c2c(-c3ccccc3)n(-c3ccccc3O)cc2n(C)c1=O	Autofluor 339 2.2
O=c1[nH]c2cc3c(cc2cc1CN(Cc1nnnn1CC1CCCO1)C1CCCC1)OCO3 (stereo not given)	Autofluor 339 2.5
C=CCn1c(NC(=O)c2ccc(Br)o2)c(C(=O)OCC)sc1=S	none
Cc1ccc2cc(C#N)c(N3CCCN(C(=O)C4CCCO4)CC3)nc2c1C (stereo not given)	Autofluor 339 2.36
CCOC(=O)c1[nH]c2ccc(F)cc2c1NC(=O)CN1CCN(C/C=C/c2ccccc2)CC1	Autofluor 339 2.6
COc1ccc(C(c2nnnn2CC2CCCO2)N2CCN(c3ccccc3)CC2)cc1 (stereo not given)	PMK inhibit 77, Spn DPM-DC inh active, MK inhibit 66
CC12CCC(C(=O)N(c3ccccn3)c3ccccn3)(OC1=O)C2(C)C (stereo not given)	none
O=c1c2cc(N3CCOCC3)ccc2[nH]c(=S)n1CCN1CCCC1	Autofluor 339 2.56
CCCc1cn(S(=O)(=O)c2ccc(OC)cc2OC)nc1N	none
O=C(Nc1cccc(-c2nnc(-c3ccccc3)o2)c1)c1ccc(Br)o1	none
Cc1nnc2sc(-c3cccc4ccccc34)nn12	Autofluor 339 2.25
O=C(NC1CCCCCCC1)c1c(O)c2ccccc2[nH]c1=O	none
CCN(CC)C(=O)C1CCCN(C/C(C)=C/c2ccccc2)C1 (stereo not given)	PMK inhibit 26.0
N#Cc1nc(-c2cccs2)oc1N1CCN(c2ccccc2)CC1	Autofluor 339 3.69 (not shown: Spn DPM-DC inh)
CC1CCc2c(sc3nc(SCc4nc(-c5ccccc5)no4)n(C)c(=O)c23)C1 (stereo not given)	none
CSc1ccccc1NC(=O)c1ccco1	none
CC(=O)c1cc2c(cc1NC(=O)CSc1nc3ccccc3o1)OCO2	Autofluor 339 2.37
Cc1ccc2c(c1)nnn2C1CCN(CC(=O)Nc2ccc3c(c2)OCCO3)CC1	none
CC(=O)Nc1nonc1-c1nc2ccccc2n1CCC(C)C	none
COc1cc(CN2CCC(C(=O)NC3CCCC3)CC2)ccc1O	Autofluor 339 2.04 (not shown: Spn DPM-DC inh)
CCc1c(C)c2cc(Cl)c(O)c(CN(CC)CC)c2oc1=O	Autofluor 339 3.7 (not shown: Spn DPM-DC inh)
CCCCCn1c(CN2CCN(C)CC2)nc2c1c(=O)n(C)c(=O)n2C	none
CCOC(=O)c1cc2c(=O)n3cccc(C)c3nc2n(CCc2ccc(OC)c(OC)c2)c1=N	none
CCOC(=O)C1=C(NC(=O)c2ccc(Br)o2)Nc2ccccc2N=C1	PMK inhibit 36.0
CC(C)n1c(=NC(=O)c2ccco2)c(C#N)cc2c(=O)n3ccccc3cc21	Autofluor 339 2.9 (not shown: Spn DPM-DC inh)
C=CCOc1c(Cl)cc(C2NC(=O)NC(C)=C2C(=O)OC)cc1Cl (stereo not given)	none
COc1ccc2[nH]c(=O)c(CN(CCN(C)C)C(=O)NCc3ccccc3)cc2c1	Autofluor 339 3.8
N#Cc1nc(-c2cccs2)oc1NCc1ccccc1Cl	Autofluor 339 2.37 (not shown: Spn DPM-DC inh)
COc1ccc(C2(O)CC3CCC(C2)N3c2nc(C)cc(C)c2C#N)cc1 (stereo not given)	Autofluor 339 2.8
Cc1noc(C)c1CSc1ccc2ccccc2n1	none
Clc1c(CSc2nc3ccccc3o2)nc2ccccn12	none
O=C(c1ccco1)N1CCN(c2cc(C(F)(F)F)nc3ncnn23)CC1	none
C=C(Cl)COc1ccc2c(C)cc(=O)oc2c1	none
CCOC(=O)Cc1csc(SCc2nc3ccccc3c(=O)[nH]2)n1	none
CCSc1nc2cc(OC)c(OC)cc2c(=O)n1CC	none
Cc1cc(-c2cc(-c3ccc(Cl)cc3)nc(N)c2C#N)co1	Autofluor 339 2.3 (not shown: Spn DPM-DC inh)
CC1CCN(C(c2cc3cc4c(cc3[nH]c2=O)OCO4)c2nnnn2CC2CCCO2)CC1 (stereo not given)	Autofluor 339 3.8 (not shown: Spn DPM-DC inh)
Clc1ccc2[nH]c3c(NCC4CCCO4)ncnc3c2c1 (stereo not given)	Autofluor 339 2.5
Cc1ccc2c(c1)c1c(n2CC2COC(C)(C)O2)C(=O)CCC1 (stereo not given)	Autofluor 339 2.18 (not shown: Spn DPM-DC inh)
CCN(CC)S(=O)(=O)c1cccc(-c2nnc(SCC(=O)c3cc(C)n(C)c3C)o2)c1	none
CCOC(=O)C(Cc1ccccc1)C(=O)Nc1nccs1 (stereo not given)	Spn DPM-DC inh active
CCOC(=O)CCc1c(C)c2ccc(OCc3nn[nH]n3)cc2oc1=O	Autofluor 339 3.78 (not shown: Spn DPM-DC inh)
CCCCc1cc(=O)oc2cc(OCC(=O)N(CC)CC)ccc12	Autofluor 339 2.18 (not shown: Spn DPM-DC inh)
COC(=O)c1c(S(N)(=O)=O)c2ccccc2n1C	Autofluor 339 2.08 (not shown: Spn DPM-DC inh)
CC1CCN(S(=O)(=O)N2CCC(C(=O)NCc3cccs3)CC2)CC1	none
Fc1cccc(-c2cc3nc4c(c(N5CCN(c6cnccn6)CC5)n3n2)CCCC4)c1	Autofluor 339 2.4 (not shown: Spn DPM-DC inh)
COc1ccc(CCNc2oc(-c3ccc(C)cc3)nc2C#N)cc1OC	Autofluor 339 2.13 (not shown: Spn DPM-DC inh)
Cc1sc2ncnc(-n3cnc4ccccc43)c2c1C	Autofluor 339 2
CCOc1ccc(C2C=C(c3ccc(C)cc3)Nc3ncnn32)cc1 (stereo not given)	Autofluor 339 3.59 (not shown: Spn DPM-DC inh)
COCCNC(=O)c1ccc2c(=O)n(CCOC)c(=O)[nH]c2c1	none
c1ccc(-c2cnnc(N3CCCCC3)n2)cc1	none
Cc1ccc(N2CN=c3s/c(=C\c4ccccn4)c(=O)n3C2)cc1	none
Cc1cccn2c(=O)c3cc(C(=O)Nc4ccc(N(C)C)cc4)n(C)c3nc12	none
CCOC(=O)c1[nH]c(C)c(C(=O)NCc2cccnc2)c1C	none
CCOC(=O)c1[nH]c2cc(OC)c(OC)cc2c1NC(=O)CN(C)C1CCCCC1	Autofluor 339 3.7 (not shown: Spn DPM-DC inh)
CC1=C(C(=O)OCCOc2ccccc2)C(c2ccc(C)o2)C2=C(CC(C)(C)CC2=O)N1 (stereo not given)	none
O=C(C1CCCN1C(=O)c1cccs1)N1CCc2ccccc21 (stereo not given)	none
